Assay [1] can be described thus: Primary qHTS for inhibitors of nuclear receptor binding SET domain protein 2 (NSD2) in an isogenic RCH-ACV NSD2 p.E1099K mutant (9B) (AID 1645876). Also: nearly all actives have a fitted effect of over 70% in size. Also: potency is read from the fitted curve at half-maximal effect. A general note: qHTS replaces the single test concentration by a dilution series.
Assay [2] can be described thus: Primary qHTS for inhibitors of nuclear receptor binding SET domain protein 2 (NSD2) in an RCH-ACV wild type WT cells (2C) (AID 1645877). Also: nearly all actives have a fitted effect of over 70% in size. Also: potency is read from the fitted curve at half-maximal effect.
Assay [3] addresses Glutathione peroxidase 1 (Homo sapiens) (UniProt P07203). In words: Primary qHTS Assay for Inhibitors of Recombinant Selenoprotein Glutathione Peroxidase 1 (GPX1) (AID 1845191). Also: nearly all actives have a fitted effect of over 65% in size. Also: potency is read from the fitted curve at half-maximal effect. The procedure, abridged: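 GPX1 10 nM, GR 100 nM, GSH 1 mM, NADPH 0.5 mM, CHP 0.5 mM (final). 30-min cpd preincubation, RT. Ex340/Em450 read t=0, t=15 min.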
Assay [4] has as its target Phospholipid hydroperoxide glutathione peroxidase GPX4 (Homo sapiens) (UniProt P36969). In words: Primary qHTS Assay for Inhibitors of Recombinant Selenoprotein Glutathione Peroxidase 4 (GPX4) (AID 1845192). Also: nearly all actives have a fitted effect of over 65% in size. Also: potency is read from the fitted curve at half-maximal effect. The procedure, abridged: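 qHTS, GR-coupled: GPX4 200 nM + cpd 30 min RT → GSH 1 mM, NADPH 0.5 mM, GR 100 nM → CHP 0.5 mM start; fluor 340/450 at t0 and t15 min; no-enzyme wells as control.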

Assay [5] in a line: qHTS drug screen for cell cycle checkpoint inhibitors in PARPi-resistant BRCA-mutant ovarian cancer cell lines. (AID 1963452; calls by dose curve; also: potency is read from the fitted curve at half-maximal effect). Particulars: PEO1/OlaR viability, CellTiter-Glo luminescence, 96 h; for Z-AUC: stronger effect = lower value. The procedure, abridged:
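PEO1, PEO4 and PEO1/OlaR ovarian cancer cells, 600 per well, exposed 96 h at 37C to a dilution series. Viability read by CellTiter-Glo luminescence, normalized to DMSO and empty wells; activity summarized as Z-AUC.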

Assay [6] deals with Tyrosine-protein kinase Yes (Homo sapiens) (UniProt P07947). In words: qHTS for small molecule inhibitors of Yes1 kinase: Primary Screen (AID 686947).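 Also: plate controls were DMSO with enzyme for no effect and no-enzyme DMSO wells for full effect; nearly all actives have a fitted effect of over 60% in size.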 A digest of the protocol:
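In this qHTS format, inhibition is expressed relative to DMSO controls with enzyme (maximum) and without enzyme (minimum). The 60 min room-temperature reaction uses 0.1 mM ATP, with ADP detected by luminescence.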

Assay [7] is described as follows: qHTS for small molecule inhibitors of Yes1 kinase: Counter Assay (AID 686950).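 Also: no kinase present so only ADP-Glo detection of a fixed ADP amount is tested; luminescence from ADP-Glo reporting ADP in a fixed ATP and ADP mixture; series mostly up to about 77 µM; 0% = DMSO wells with ATP plus ADP and -100% = ATP-only wells without ADP.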 The procedure, abridged:
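Measuring interference with ADP-Glo, the assay ran 60 min at room temperature on an ATP/ADP mix lacking enzyme. Values were normalized to ATP-plus-ADP (maximum) and ATP-only (minimum) DMSO controls.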

Setting [8] is: measured here: PEO1 parental Z-AUC.

“And” between values parts separate entries of the source, which are not always exact repeats. Equal values may be shown once. Records with an inconclusive call do not appear. The source made the active and inactive calls. Unless noted, calls follow the shape of the dose curve; as a rule, active = well fitted curve in the direction sought with a large enough effect; inconclusive = small, poorly fitted or top-dose-only effect, or another doubt; inactive = no such curve, though single readings can be large; an effect the other way counts as inactive or inconclusive.

Glutathione peroxidase 1 (Homo sapiens), sequence (P07203 whole entry, looked up): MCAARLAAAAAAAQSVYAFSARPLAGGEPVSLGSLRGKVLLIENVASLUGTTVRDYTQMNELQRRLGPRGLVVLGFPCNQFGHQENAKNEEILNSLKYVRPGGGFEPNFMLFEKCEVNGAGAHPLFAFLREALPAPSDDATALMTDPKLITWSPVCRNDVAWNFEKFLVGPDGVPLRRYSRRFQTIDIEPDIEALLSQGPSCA
Phospholipid hydroperoxide glutathione peroxidase GPX4 (Homo sapiens), sequence (P36969 whole entry, looked up): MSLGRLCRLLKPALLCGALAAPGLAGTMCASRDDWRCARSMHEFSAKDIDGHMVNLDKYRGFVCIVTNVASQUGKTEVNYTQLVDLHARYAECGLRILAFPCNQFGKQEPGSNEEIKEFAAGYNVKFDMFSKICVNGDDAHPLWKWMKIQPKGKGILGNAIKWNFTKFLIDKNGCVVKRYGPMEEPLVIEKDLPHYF
Tyrosine-protein kinase Yes (Homo sapiens), sequence (P07947 whole entry, looked up): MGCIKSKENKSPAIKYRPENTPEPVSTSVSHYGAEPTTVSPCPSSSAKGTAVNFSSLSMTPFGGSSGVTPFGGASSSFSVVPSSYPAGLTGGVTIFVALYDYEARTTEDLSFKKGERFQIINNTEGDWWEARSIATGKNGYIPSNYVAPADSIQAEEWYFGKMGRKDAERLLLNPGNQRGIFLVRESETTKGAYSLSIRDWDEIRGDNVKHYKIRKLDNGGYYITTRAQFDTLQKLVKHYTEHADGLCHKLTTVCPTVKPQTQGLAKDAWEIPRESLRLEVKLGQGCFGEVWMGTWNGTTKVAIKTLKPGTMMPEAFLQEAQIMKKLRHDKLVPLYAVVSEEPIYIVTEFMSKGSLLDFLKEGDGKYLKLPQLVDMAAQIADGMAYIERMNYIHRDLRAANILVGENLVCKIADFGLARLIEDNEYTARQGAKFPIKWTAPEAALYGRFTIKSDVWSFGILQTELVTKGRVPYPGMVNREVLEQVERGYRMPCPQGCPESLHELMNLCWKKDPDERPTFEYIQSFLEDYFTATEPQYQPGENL

Regarding `CC1=C2C[C@H]3[C@@H](CC[C@@H]4C[C@H](NS(C)(=O)=O)CC[C@@]43C)[C@@H]2CC[C@@]2(C1)O[C@@H]1C[C@H](C)CN[C@H]1[C@H]2C`, the Potency in assay [1] and in assay [2] was 13.2 µM (active) throughout. Also, the Potency result in assay [3] and in assay [4] was “inactive” in each case. Also, the Z-AUC in assay [5] is 0.848 (inactive); in assay [5] (setting [8]), 0.333; in assay [5] (measured here: PEO4 Z-AUC), -0.208.
For `COc1ccc(/C=C\c2cc(OC)c(OC)c(OC)c2)cc1O`, the Potency in assay [1] is 0.0105 µM (active); in assay [2] it was 0.0093 µM (active); in assay [5], 0.0078 µM (active). Further, the Potency entry in assay [3] and in assay [4] was “inactive” in each case. The Z-AUC in assay [5] (setting [8]) is -1.52; in assay [5] (measured here: PEO4 Z-AUC), -1.81.
Turning to `Cc1ccc(Nc2cc(N[C@@H]3CCCC[C@@H]3N)nnc2C(N)=O)nc1C`, the Potency in assay [1] is 1.05 µM (active); in assay [2], 0.934 µM (active). Further, the Potency result in assay [3] and in assay [4] was “inactive” each time. Moreover, the Z-AUC was -0.241 (inactive) in assay [5], -0.11 in assay [5] (setting [8]) and 0.345 in assay [5] (measured here: PEO4 Z-AUC).
`Cc1ccc([C@@H]2O[C@H](CO)[C@@H](O)[C@H](O)[C@H]2O)cc1Cc1ccc(-c2ccc(F)cc2)s1`: the Potency in assay [1] is 23.5 µM (active); in assay [2], 20.9 µM (active). For the same compound, the Potency result in assay [3] and in assay [4] was “inactive” each time. The Z-AUC in assay [5] was -0.931 (inactive); in assay [5] (setting [8]), -1.18; in assay [5] (measured here: PEO4 Z-AUC), -1.2.
As to `CC1=C(c2ccc(O)cc2)[C@H](c2ccc(OCCN3CCCCC3)cc2)Oc2cc(O)ccc21`, the Potency entry in assay [1], in assay [3] and in assay [4] was “inactive” in each case.
For `CCN1C(=O)N2Cc3cc(OC)cc(OC)c3[C@@H](C)C=C2C12CCN(Cc1cc(C)cc(C)c1)CC2`, in assay [2], the Potency is 18.6 µM (active). For the same compound, the Potency result in assay [3] and in assay [4] was “inactive” in each case.
`CCn1c(-c2nonc2N)nc2cncc(C(=O)N3CC[C@H](N)C3)c21`: the Potency in assay [1] was 10.3 µM (active). Further, the Potency entry in assay [3] was “inactive”.
In the case of `CCOC(=O)C1=CCCCC1S(=O)(=O)Nc1ccc(F)cc1Cl` (stereo unspecified), the Potency in assay [1] was 20.9 µM (active); in assay [2] it was 18.6 µM (active). For the same compound, the Potency result in assay [3] was “inactive”. Moreover, the Z-AUC in assay [5] is 1.33 (inactive); in assay [5] (setting [8]), 1.11; in assay [5] (measured here: PEO4 Z-AUC), 1.15.
With `N#Cc1ccc(Cn2cncc2CN2CCN(c3cccc(Cl)c3)C(=O)C2)cc1`, the values for the Potency in assay [1] and in assay [2] were 4.68 µM (active) and 2.63 µM (active), respectively. Also, the Potency result in assay [3] and in assay [4] was “inactive” throughout. Moreover, the Z-AUC in assay [5] was -0.462 (inactive); in assay [5] (setting [8]), -0.168; in assay [5] (measured here: PEO4 Z-AUC) it was -0.142.
Take `CC(/C=C/[C@@H]1C[C@]1(C)c1ccc2c(c1)C(C)(C)CCC2(C)C)=C\C(=O)O`: the Potency result in assay [1], in assay [2] and in assay [3] was “inactive” each time. Further, the Z-AUC in assay [5] was -0.0414 (inactive); in assay [5] (setting [8]) it was 0.571; in assay [5] (measured here: PEO4 Z-AUC), 0.122.
Consider `Cc1noc(-c2ccc(-c3ccc(C4(C(=O)O)CC4)cc3)cc2)c1NC(=O)O[C@H](C)c1ccccc1`, for which the Potency was 16.6 µM (active) in assay [1], 16.6 µM (active) in assay [2] and 9.04 µM (active) in assay [4]. The Z-AUC in assay [5] was 1.39 (inactive); in assay [5] (setting [8]) it was 1.53; in assay [5] (measured here: PEO4 Z-AUC), 1.53.
In the case of `COc1cc(N2CCN(C)CC2)ccc1Nc1ncc2c(n1)N(C)c1ccccc1C(=O)N2`, the Potency in assay [1] and in assay [2] was 16.6 µM (active) in each case. In addition, the Potency result in assay [3] and in assay [4] was “inactive” throughout. For the same compound, the Z-AUC in assay [5] was -0.466 (inactive); in assay [5] (setting [8]) it was -0.178; in assay [5] (measured here: PEO4 Z-AUC), 0.52.
Take `COC(=O)N[C@H](C(=O)N1CCC[C@H]1c1ncc(-c2ccc(-c3ccc(-c4cnc([C@@H]5CCCN5C(=O)[C@@H](NC(=O)OC)C(C)C)[nH]4)cc3)cc2)[nH]1)C(C)C`: the Potency was 20.9 µM (active) in assay [2]; 16.1 µM (active) in assay [3]; 18 µM (active) and 20 µM (active) in assay [4]. In addition, the Z-AUC in assay [5] was -0.519 (inactive); in assay [5] (setting [8]), -0.789; in assay [5] (measured here: PEO4 Z-AUC), -0.801.
`C[C@@H]1COCCN1c1cc(-c2ccnn2C)c2ccnc(-c3ccn[nH]3)c2n1`: the Potency is 0.209 µM (active) in assay [1], 0.186 µM (active) in assay [2] and 20.2 µM (active) in assay [4]. Besides, the Z-AUC in assay [5] is -0.499 (inactive); in assay [5] (setting [8]) it was -1.38; in assay [5] (measured here: PEO4 Z-AUC), -1.35.
On to `CC[C@@H]1[C@H](F)C(=O)N[C@@H]1COc1nccc2cc(C(N)=O)c(OC)cc12`, for which the Potency in assay [1] is 14.8 µM (active); in assay [2], 10.5 µM (active); in assay [4], 18 µM (active). Besides, in assay [3], the Potency result is “inactive”. Moreover, the Z-AUC is -0.948 (inactive) in assay [5], -0.251 in assay [5] (setting [8]) and 0.0982 in assay [5] (measured here: PEO4 Z-AUC).
For the compound `CCN(C)S(=O)(=O)Nc1ccc(F)c(C(=O)c2c[nH]c3ncc(-c4cnc(C5CC5)nc4)cc23)c1F`, the Potency was 8.33 µM (active) in assay [1] and 7.42 µM (active) in assay [2]. Also, the Potency result in assay [3] was “inactive”. Also, the Z-AUC in assay [5] is 0.933 (inactive); in assay [5] (setting [8]), 0.554; in assay [5] (measured here: PEO4 Z-AUC), 0.574.
In the case of `N#Cc1cccnc1N1CCN(C(=O)c2cccc(Cc3n[nH]c(=O)c4ccccc34)c2)CC1`, the Potency in assay [1] was 0.0332 µM (active); in assay [2], 0.0209 µM (active). For the same compound, the Potency result in assay [3] and in assay [4] was “inactive” each time. Besides, the Z-AUC in assay [5] was -1.35 (inactive); in assay [5] (setting [8]), -2.79; in assay [5] (measured here: PEO4 Z-AUC), -1.63.
Consider `CCCCCc1ccc(/C=C/[C@H](O)[C@@H](CO)NC)cc1`, for which the Potency in assay [1] is 23.1 µM (active). The Potency entry in assay [3] was “inactive”.
For the compound `CCCCCCCOc1ccc(CCC(N)(CO)CO)cc1C(F)(F)F`, the Potency in assay [1] was 11.8 µM (active); in assay [2], 10.5 µM (active). In addition, in assay [4], the Potency result is “inactive”. Also, the figures for the Z-AUC in assay [5], in assay [5] (setting [8]) and in assay [5] (measured here: PEO4 Z-AUC) were -0.8 (inactive), -1.22 and -1.35, respectively.
Take `COc1ccccc1-c1nc(SCC(=O)Nc2ccc(C)c(C)c2)n[nH]1`: the Potency entry in assay [1] and in assay [3] was “inactive” in each case.
Consider `CC1(C)OCCn2c1nc1c(N3CCOCC3)nc(-c3cnc(N)nc3)nc12`, for which, in assay [1], the Potency was 0.332 µM (active). Further, the Potency result in assay [3] and in assay [4] was “inactive” in each case. The Z-AUC in assay [5] was -0.953 (inactive); in assay [5] (setting [8]) it was -0.219; in assay [5] (measured here: PEO4 Z-AUC), -0.151.
Turning to `C[n+]1ccc(-c2c3nc(c(-c4cc[n+](C)cc4)c4ccc([nH]4)c(-c4cc[n+](C)cc4)c4nc(c(-c5cc[n+](C)cc5)c5ccc2[nH]5)C=C4)C=C3)cc1`, the Potency entry in assay [2] is “inactive”.
For `Nc1nonc1-c1nc2cnccc2n1C1CC1`, the call in assay [6] and in assay [7] was inactive. Besides, the results for the Potency in assay [1] and in assay [2] were 20.6 µM (active) and 8.2 µM (active), respectively. Besides, the Potency entry in assay [3] is “inactive”.
For `COc1ncc(Nc2ncc(C(C)N3CCN(S(C)(=O)=O)CC3)cc2-c2nc(C)nc(N)n2)cc1F` (stereo unspecified), the Potency entry in assay [2], in assay [3] and in assay [4] was “inactive” each time.
On to `CO[C@H]1C[C@@H]2CC[C@@H](C)[C@@](O)(O2)C(=O)C(=O)N2CCCC[C@H]2C(=O)O[C@H]([C@H](C)C[C@@H]2CC[C@@H](OCCO)[C@H](OC)C2)CC(=O)[C@H](C)/C=C(/C)[C@@H](O)[C@@H](OC)C(=O)[C@H](C)C[C@H](C)/C=C\C=CC=C1C`, for which the Potency in assay [1] was 0.118 µM (active); in assay [2], 0.0742 µM (active). In assay [3], the Potency result was “inactive”. In addition, the results for the Z-AUC in assay [5], in assay [5] (setting [8]) and in assay [5] (measured here: PEO4 Z-AUC) were 0.703 (inactive), 0.778 and 0.68, respectively.
